The supplement of paper PMC8253809
Values joined by “and” are separate entries in the source; they are usually repeats but may differ in a detail not shown here. Identical values can stand only once.

Experiments:
Experiment in all cases: growth inhibition (% activity, log2 RLU normalised to DMSO / staurosporine); higher = more growth inhibition
Settings in all cases: 33 µM
[1] = test system: DIPGX29 (H3.3 K27M diffuse intrinsic pontine glioma line)
Method in brief: (§1)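 For each approved drug, the growth-inhibition value is the replicate median of per-plate normalised CellTiter-Glo data. Luminescence was log2-transformed and expressed as % activity between solvent and positive control wells. Drugs were applied in triplicate at a single final concentration of about 33 μM for 7 days at 37 °C, 5% CO2 to pHGG cell lines and H9-derived neural stem cells.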

[2] = test system: DIPGX37 (H3.3 K27M diffuse intrinsic pontine glioma line)
Method in brief: as §1

[3] = test system: DIPGX7 (H3.3 K27M diffuse intrinsic pontine glioma line)
Method in brief: as §1

[4] = test system: DIPGX9 (diffuse intrinsic pontine glioma line)
Method in brief: as §1

[5] = test system: HGGX39 (paediatric high-grade glioma line)
Method in brief: as §1

[6] = test system: HGGX6 (H3.3 G34R paediatric high-grade glioma line)
Method in brief: as §1

[7] = test system: HNSC
Method in brief: as §1

[8] = test system: SUDIPGIV (diffuse intrinsic pontine glioma line)
Method in brief: as §1

[9] = test system: SUDIPGVI (diffuse intrinsic pontine glioma line)
Method in brief: as §1

[10] = test system: SUDIPGXIII (diffuse intrinsic pontine glioma line)
Method in brief: as §1

| SMILES | growth inhibition [1] | growth inhibition [2] | growth inhibition [3] | growth inhibition [4] | growth inhibition [5] | growth inhibition [6] | growth inhibition [7] | growth inhibition [8] | growth inhibition [9] | growth inhibition [10] |
| --- | --- | --- | --- | --- | --- | --- | --- | --- | --- | --- |
| OC(CCN1CCCC1)(c1ccccc1)C1CCCCC1 (stereo not given) | -1.59% | 0.342% | -1.45% | -1.38% | -2.22% | -0.386% | -0.926% | -0.217% | -0.619% | -1.02% |
| COc1ccc2c(c1)c(CC(=O)OCC(=O)O)c(C)n2C(=O)c1ccc(Cl)cc1 | 4.7% | 5.04% | 3.74% | 5.54% | 6.62% | 4.04% | 6.99% | -0.727% | 5.09% | 1.16% |
| CCCS(=O)(=O)Nc1ccc(F)c(C(=O)c2c[nH]c3ncc(-c4ccc(Cl)cc4)cc23)c1F | 0.0739% | 1.21% | -0.987% | 0.227% | -0.449% | 2.46% | 10.9% | -3.02% | 1.21% | 1.79% |
| O=C(OCC(O)CO)c1ccccc1Nc1ccnc2cc(Cl)ccc12 (stereo not given) | 0.939% | 1.64% | -1.23% | 1.63% | 3.28% | 1.2% | 0.63% | -4.61% | 2.77% | 0.927% |
| Cc1nccn1CC1CCc2c(c3ccccc3n2C)C1=O (stereo not given) | 2.17% and 0.0485% | 1.96% and -0.656% | 5.12% and 2.92% | 1.4% and -0.3% | 4.82% and 1.34% | 1.68% and -1.02% | 3.47% and -2.09% | -0.0678% and -2.33% | 2.21% and -0.977% | -0.102% and 0.0786% |
| CC1=NN(c2ccccc2)C(=O)C1 | -3.36% | -1.06% | -0.361% | -0.407% | -0.249% | -3.17% | -4.84% | 1.69% | -1.55% | -0.303% |
| C[C@@H](O)[C@H]1C(=O)N2C(C(=O)[O-])=C(SC3Cn4cnc[n+]4C3)[C@H](C)[C@H]12 (stereo not given in full) | -0.594% | -1.93% | -0.736% | 0.334% | 0.724% | 2.31% | -1.63% | -0.792% | 0.279% | 1.62% |
| CC(C(=O)O)c1ccc2c(c1)[nH]c1ccc(Cl)cc12 (stereo not given) | -0.444% | -0.934% | 0.549% | -0.825% | -0.747% | 0.65% | -2.15% | -2.81% | -0.161% | -6.63% |
| CC[C@]1(O)C[C@H]2CN(CCc3c([nH]c4ccccc34)[C@@](C(=O)OC)(c3cc4c(cc3OC)N(C=O)[C@H]3[C@@](O)(C(=O)OC)[C@H](OC(C)=O)[C@]5(CC)C=CCN6CC[C@]43[C@@H]65)C2)C1 | 23.4% | 12.5% | 15.1% | 22.7% | 21.3% | 17.5% | 60.5% | 35.7% | 38.9% | 30.9% |
| CC(=O)O[C@H]1C(=O)[C@@]2(C)[C@H]([C@H](OC(=O)c3ccccc3)[C@]3(O)C[C@H](OC(=O)[C@H](O)[C@@H](NC(=O)c4ccccc4)c4ccccc4)C(C)=C1C3(C)C)[C@]1(OC(C)=O)CO[C@@H]1C[C@@H]2O | 9.71% | 8.37% | 6.36% | 22% | 32.7% | 16.2% | 60.4% | 25.9% | 6.74% | 6% |
| O=C([O-])CC(O)(CC(=O)[O-])C(=O)[O-].O=C([O-])CC(O)(CC(=O)[O-])C(=O)[O-].[Bi+3].[K+].[K+].[K+].[K+].[K+] | -1.08% | -0.559% | -0.17% | 0.156% | -0.856% | 0.952% | -0.691% | -1.2% | -0.266% | -15.3% |
| Cc1c(-c2ccccc2)oc2c(C(=O)OCCN3CCCCC3)cccc2c1=O | -0.48% | -1.55% | 0.152% | -0.867% | 0.0272% | 0.269% | -2.8% | -0.209% | -3.08% | -2.91% |
| O=C1CCC(N2C(=O)c3ccccc3C2=O)C(=O)N1 (stereo not given) | -2.65% | -1.06% | -0.846% | -1.66% | -0.665% | -1.64% | -7.47% | -2.51% | -2.2% | -0.0477% |
| O=C(Nc1ccc([N+](=O)[O-])cc1Cl)c1cc(Cl)ccc1O | 43.9% | -2.57% | 24.1% | 2.53% | 4.01% | 5.02% | 7.85% | 16.6% | 3.13% | 61.3% |
| CCCCCCCCCCCCCCCC(=O)O[C@@H]1[C@@H](O)[C@@H](O)[C@@H]([C@H](NC(=O)[C@@H]2C[C@@H](CCC)CN2C)[C@H](C)Cl)O[C@@H]1SC | 0.38% | -0.882% | 0.64% | -0.0578% | 2.42% | 2.01% | -1.46% | 1.12% | 0.759% | -0.501% |
| O=C(CCCN1CC=C(n2c(=O)[nH]c3ccccc32)CC1)c1ccc(F)cc1 | -2.81% | -3.22% | 1.35% | -2.63% | -0.994% | -4.16% | 3.11% | -2.04% | -2.84% | 0.682% |
| CO/N=C(\C(=O)N[C@@H]1C(=O)N2C(C(=O)O)=C(CSC(=O)c3ccco3)CS[C@H]12)c1csc(N)n1 | -1.65% | 1.16% | -1.04% | -0.83% | 0.968% | -1.16% | -1.6% | 1.14% | -0.598% | 0.953% |
| O=c1[nH]c(=O)n([C@H]2C[C@H](O)[C@@H](CO)O2)cc1I | 0.0722% | -1.6% | -3.14% | -0.0918% | -2.1% | -0.2% | 17.9% | -1.37% | -0.112% | 0.635% |
| NNC(=O)c1ccncc1 | 3.87% | -2.25% | 1.93% | 0.954% | 0.333% | -0.478% | 44.1% | 3.88% | -2.88% | -0.311% |
| CCOc1ccc(NC(C)=O)cc1 | 1.41% | 1.55% | 3.09% | 2.76% | 2.76% | -0.142% | 47.6% | 2.49% | -4.96% | 1.58% |
| CC(=O)O[C@]1(C(C)=O)CC[C@H]2[C@@H]3C=C(C)C4=CC(=O)CC[C@]4(C)[C@H]3CC[C@@]21C | 0.869% | 1.56% | 2.71% | 1.56% | -0.284% | -3.03% | -2.32% | -1.52% | -0.924% | 1.41% |
